Assay [1] can be described thus: qHTS assay to identify small molecule antagonists of the estrogen receptor beta (ER-beta) signaling pathway - cell viability counter screen (AID 1259382). Further: nearly all actives have a fitted effect of over 55% in size. Further: potency means the concentration at half of the fitted maximal effect.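 On activity change, negative = cytotoxicity: HEK293T cells carrying ER-beta-UAS-bla reporter stimulated with estradiol; series mostly up to about 92 µM.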 Put shortly:
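ER-beta-UAS-bla HEK293T cells in 2% charcoal-stripped FBS medium, treated with compound plus 1 nM 17-beta-estradiol for 16 h at 37C. Viability read by CellTiter-Glo luminescence after 30 min at room temperature in the same wells.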
Background: qHTS replaces the single test concentration by a dilution series.

Assay [2] addresses Estrogen receptor (Homo sapiens) (UniProt P03372). Nature of the assay: qHTS assay to identify small molecule agonists of the estrogen receptor alpha (ER-alpha) signaling pathway in the presence of an antagonist (AID 1259383; calls by dose curve; further: top concentration of the series differs between compounds; nearly all actives have a fitted effect of over 15% in size). Put shortly:
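VM7Luc4E2 cells express endogenous full-length ER-alpha with an ERE-luciferase reporter and were hormone-deprived for 5 days. Compounds at 15 concentrations were added with 10.0nM ICI-182,780 for 22hr at 37C. Luminescence was read with ONE-Glo.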

The nature of assay [3]: qHTS assay to identify small molecule agonists or antagonists of the thyroid stimulating hormone receptor (TSHR) signaling pathway - wild type cell line counter screen (AID 1259384; calls by dose curve). Put shortly: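 Counter screen in untransfected Hek293: compounds (15-point titration, triplicate) plus phosphodiesterase inhibitor Ro20-1724 added after 18 h plating; 30 min RT. Intracellular cAMP via competitive d2/cryptate immunoassay, 1 h incubation.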

The target in assay [4] is Thyrotropin receptor (Homo sapiens) (UniProt P16473). As to the kind of experiment: qHTS assay to identify small molecule antagonists of the thyroid stimulating hormone receptor (TSHR) signaling pathway (AID 1259385; calls by dose curve; further: nearly all actives have a fitted effect of over 20% in size). Put shortly: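 Antagonist mode: compound-treated TSHR-expressing HEK293 cells were stimulated with 1.5 ng/mL TSH (final) in presence of Ro20-1724 for 30 min at RT. HTRF cAMP detection after 1 h; each compound tested at 15 concentrations, triplicate.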
Sequence of Thyrotropin receptor (Homo sapiens) (P16473 whole entry, looked up): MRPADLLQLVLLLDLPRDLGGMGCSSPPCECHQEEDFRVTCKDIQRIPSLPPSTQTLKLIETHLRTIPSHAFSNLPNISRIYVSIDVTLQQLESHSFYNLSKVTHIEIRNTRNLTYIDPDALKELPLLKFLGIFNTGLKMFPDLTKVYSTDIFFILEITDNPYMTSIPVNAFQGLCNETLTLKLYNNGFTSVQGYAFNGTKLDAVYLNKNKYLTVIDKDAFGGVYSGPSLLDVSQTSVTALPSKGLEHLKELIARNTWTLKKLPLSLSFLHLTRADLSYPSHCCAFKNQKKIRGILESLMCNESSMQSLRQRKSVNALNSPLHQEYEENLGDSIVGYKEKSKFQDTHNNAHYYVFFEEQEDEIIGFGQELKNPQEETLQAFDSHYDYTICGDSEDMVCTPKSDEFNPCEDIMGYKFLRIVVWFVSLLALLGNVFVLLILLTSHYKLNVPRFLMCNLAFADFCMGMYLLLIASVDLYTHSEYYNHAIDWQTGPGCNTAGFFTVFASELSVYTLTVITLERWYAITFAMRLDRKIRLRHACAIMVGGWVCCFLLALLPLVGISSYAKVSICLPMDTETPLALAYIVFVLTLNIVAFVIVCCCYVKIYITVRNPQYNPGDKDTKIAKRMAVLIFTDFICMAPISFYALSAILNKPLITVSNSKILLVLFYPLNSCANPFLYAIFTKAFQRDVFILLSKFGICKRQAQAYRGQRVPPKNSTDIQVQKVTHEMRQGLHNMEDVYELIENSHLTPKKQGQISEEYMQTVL

Assay [5] can be described thus: qHTS assay to identify small molecule agonists of the estrogen receptor alpha (ER-alpha) signaling pathway in the presence of an antagonist - cell viability counter screen (AID 1259386).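 Further: cells exposed to compounds for 22 h at 37 °C before the viability read; nearly all actives have a fitted effect of over 30% in size.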 Further: potency means the concentration at half of the fitted maximal effect. On activity change, negative = cytotoxicity: series mostly up to about 92 µM. Put shortly: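 Cell viability in VM7Luc4E2 cells (endogenous full-length ER-alpha) measured by CellTiter-Fluor fluorescence in the same wells as the luciferase screen. Cells pre-cultured 5 days in charcoal-stripped serum, then treated 22 h with compounds at 15 concentrations plus 10.0nM ICI-182,780.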

Assay [6] addresses Progesterone receptor (Homo sapiens) (UniProt P06401). Nature of the assay: qHTS assay to identify small molecule agonists of the progesterone receptor (PR) signaling pathway (AID 1346784; calls by dose curve; further: nearly all actives have a fitted effect of over 30% in size). Put shortly: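 Compounds were tested for PR agonism in HEK 293T cells bearing a beta-lactamase gene under UAS control. Treatment lasted 16 hr at 37C; signal came from fluorescence of a FRET substrate.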

The nature of assay [7]: qHTS assay to identify small molecule antagonists of the progesterone receptor (PR) signaling pathway - cell viability counter screen (AID 1346798). Further: series mostly up to about 92 µM; nearly all actives have a fitted effect of over 50% in size. Put shortly: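 Following a 4 hr attachment, PR-UAS-bla HEK293T cells in charcoal-stripped FBS medium were exposed to compounds with R5020 for 16 hr; CellTiter-Glo was added and luminescence read after 30 min at room temperature.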

The nature of assay [8]: qHTS assay to identify small molecule agonists of the progesterone receptor (PR) signaling pathway - cell viability counter screen (AID 1346799; calls by dose curve; further: nearly all actives have a fitted effect of over 45% in size). Put shortly:
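Here, 3,000 PR-UAS-bla HEK293T cells per well were treated with compounds for 16 hr after a 6 hr preincubation at 37C and 5% CO2; cell viability is the CellTiter-Glo luminescence signal.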

A short description of assay [9]: qHTS assay to identify small molecule antagonists of the TGF-beta/Smad signaling pathway - cell viability counter screen (AID 1346824). Further: nearly all actives have a fitted effect of over 50% in size. Put shortly:
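Cytotoxicity counter-screen run in the same wells as the beta-lactamase Smad reporter read: CellTiter-Glo luminescence after 30 min at room temperature. HEK 293T SBE-bla cells had 5 hr compound exposure at 37 C with TGF-beta1 (0.25 ng/mL stock).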

A short description of assay [10]: qHTS assay to identify small molecule agonists of the TGF-beta/Smad signaling pathway - cell viability counter screen (AID 1346829). Further: top concentration of the series differs between compounds; nearly all actives have a fitted effect of over 45% in size. Put shortly:
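HEK 293T SBE-bla line, 5 hr compound exposure at 37 C, multiplexed CellTiter-Glo viability read by luminescence.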

A short description of assay [11]: qHTS assay to identify small molecule agonists of the TGF-beta/Smad signaling pathway (AID 1346859; active means well fitted activation curve with a large enough effect in the signal ratio in the repeat runs, not every such curve was filed as active; the % refers to the signal ratio; further: series mostly up to about 77 µM). Put shortly: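 Each well held 4,000 SBE-bla HEK 293T cells incubated overnight before compound addition; 5 hr later the cleavable FRET substrate went on for 2 hr at room temperature, and fluorescence was read at two emissions.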
The target of assay [12] is Thyrotropin-releasing hormone receptor (Homo sapiens) (UniProt P34981). As to the kind of experiment: qHTS assay to identify small molecule antagonists of the thyrotropin-releasing hormone receptor (TRHR) signaling pathway (AID 1346877; active means well fitted inhibition curve with a large enough effect in the repeat runs, not every such curve was filed as active; further: series mostly up to about 51 µM). Put shortly: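 TRHR-expressing HEK293 cells loaded with calcium dye for 2 h at 37 C; compounds pre-incubated 5 min at room temperature before TRH challenge at 1 nM final. Intracellular calcium fluorescence read kinetically for 3 min; 15 concentrations in triplicate.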
Sequence of Thyrotropin-releasing hormone receptor (Homo sapiens) (P34981 whole entry, looked up): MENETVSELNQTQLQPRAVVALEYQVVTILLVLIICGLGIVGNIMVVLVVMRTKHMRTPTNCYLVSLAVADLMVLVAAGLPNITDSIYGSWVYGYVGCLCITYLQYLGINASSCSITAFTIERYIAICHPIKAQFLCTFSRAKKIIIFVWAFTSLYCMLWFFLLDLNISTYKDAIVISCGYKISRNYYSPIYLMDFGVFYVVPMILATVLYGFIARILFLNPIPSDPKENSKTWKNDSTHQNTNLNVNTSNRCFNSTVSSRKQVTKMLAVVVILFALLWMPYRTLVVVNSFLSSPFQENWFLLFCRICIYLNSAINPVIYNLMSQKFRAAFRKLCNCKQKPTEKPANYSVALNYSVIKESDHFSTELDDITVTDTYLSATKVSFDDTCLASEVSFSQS

Assay [13] shares this target. As to the kind of experiment: qHTS assay to identify small molecule agonists of the thyrotropin-releasing hormone receptor (TRHR) signaling pathway (AID 1346891; calls by dose curve; further: series mostly up to about 58 µM). Put shortly:
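Screening of agonists relied on calcium signalling in HEK293 cells expressing human TRHR: dye loading 2 h at 37 °C preceded compound addition and a 3-min fluorescence time course.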

Assay [14] can be described thus: Human pregnane X receptor (PXR) small molecule agonists, qHTS cell viability counter screen (AID 1346977). Further: nearly all actives have a fitted effect of over 50% in size. Further: potency means the concentration at half of the fitted maximal effect. Put shortly:
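Tox21 qHTS format; PXR-Luc HepG2, 2,000/well, charcoal-stripped FBS 5%. Cpd exposure 24hr. Read: CellTiter-Fluor fluorescence, multiplexed with luciferase.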

A short description of assay [15]: Caspase-3/7 induction in HepG2 cells by small molecules, qHTS assay (AID 1346978). Further: nearly all actives have a fitted effect of over 15% in size. Further: potency means the concentration at half of the fitted maximal effect. Put shortly: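 Caspase-3/7 induction was measured by Caspase-Glo 3/7 luminescence (30 min, room temperature) after a 17 hr compound exposure of wild-type HepG2 cells seeded at 2,000 per well and pre-incubated 5 hr.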
The nature of assay [16]: Caspase-3/7 induction in CHO-K1 cells by small molecules, qHTS cell viability counter screen (AID 1346979). Further: nearly all actives have a fitted effect of over 35% in size. Further: potency means the concentration at half of the fitted maximal effect. Put shortly:
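CellTiter-Fluor viability check, qHTS format: wild-type CHO-K1, 16hr compound treatment, 1hr reagent incubation, fluorescence read.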

Assay [17] is described as follows: Caspase-3/7 induction in CHO-K1 cells by small molecules, qHTS assay (AID 1346980). Further: nearly all actives have a fitted effect of over 15% in size. Further: potency means the concentration at half of the fitted maximal effect. Put shortly:
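Luminescent Caspase-Glo 3/7 read (30min, room temperature) quantified apoptosis induction. Cells were wild-type CHO-K1, treated with compound for 17hr at 37 C and 5% CO2.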

A short description of assay [18]: Caspase-3/7 induction in HepG2 cells by small molecules, qHTS cell viability counter screen (AID 1346981). Further: nearly all actives have a fitted effect of over 30% in size. Further: potency means the concentration at half of the fitted maximal effect. On activity change, negative = cytotoxicity: series mostly up to about 92 µM. Put shortly:
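Wild-type HepG2 cells, 2,000/well, settled 5 hr at 37 C, 5% CO2 before compound addition. Viability read by CellTiter-Fluor fluorescence, reagent added after 16 hr compound exposure, then 1 hr at 37C, in the same wells as the caspase read.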

Assay [19] has as its target Nuclear receptor subfamily 1 group I member 2 (Homo sapiens) (UniProt O75469). Nature of the assay: Human pregnane X receptor (PXR) small molecule agonists, qHTS assay (AID 1346982). Further: nearly all actives have a fitted effect of over 35% in size. Further: potency means the concentration at half of the fitted maximal effect. Put shortly:
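PXR-Luc HepG2 reporter cells (CYP3A4-driven luciferase) in 5% charcoal-stripped FBS medium, plated 5 h before compound addition, then treated 24 h at 37C. Luciferase read by ONE-Glo luminescence after 30 min at room temperature.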

The target in assay [20] is Progesterone receptor (Homo sapiens) (UniProt P06401). As to the kind of experiment: qHTS assay to identify small molecule antagonists of the progesterone receptor (PR) signaling pathway (AID 1346795; active means well fitted inhibition curve with a large enough effect in the signal ratio in the repeat runs, not every such curve was filed as active; the % refers to the signal ratio; further: potency means the concentration at half of the fitted maximal effect). Put shortly: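 In HEK293T cells bearing the PR-UAS-bla reporter, compound effects on promegestone-driven (1 nM) beta-lactamase expression are assessed after 16 hr using a fluorescent FRET substrate incubated 2 hr at room temperature.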
Sequence of Progesterone receptor (Homo sapiens) (P06401 whole entry, looked up): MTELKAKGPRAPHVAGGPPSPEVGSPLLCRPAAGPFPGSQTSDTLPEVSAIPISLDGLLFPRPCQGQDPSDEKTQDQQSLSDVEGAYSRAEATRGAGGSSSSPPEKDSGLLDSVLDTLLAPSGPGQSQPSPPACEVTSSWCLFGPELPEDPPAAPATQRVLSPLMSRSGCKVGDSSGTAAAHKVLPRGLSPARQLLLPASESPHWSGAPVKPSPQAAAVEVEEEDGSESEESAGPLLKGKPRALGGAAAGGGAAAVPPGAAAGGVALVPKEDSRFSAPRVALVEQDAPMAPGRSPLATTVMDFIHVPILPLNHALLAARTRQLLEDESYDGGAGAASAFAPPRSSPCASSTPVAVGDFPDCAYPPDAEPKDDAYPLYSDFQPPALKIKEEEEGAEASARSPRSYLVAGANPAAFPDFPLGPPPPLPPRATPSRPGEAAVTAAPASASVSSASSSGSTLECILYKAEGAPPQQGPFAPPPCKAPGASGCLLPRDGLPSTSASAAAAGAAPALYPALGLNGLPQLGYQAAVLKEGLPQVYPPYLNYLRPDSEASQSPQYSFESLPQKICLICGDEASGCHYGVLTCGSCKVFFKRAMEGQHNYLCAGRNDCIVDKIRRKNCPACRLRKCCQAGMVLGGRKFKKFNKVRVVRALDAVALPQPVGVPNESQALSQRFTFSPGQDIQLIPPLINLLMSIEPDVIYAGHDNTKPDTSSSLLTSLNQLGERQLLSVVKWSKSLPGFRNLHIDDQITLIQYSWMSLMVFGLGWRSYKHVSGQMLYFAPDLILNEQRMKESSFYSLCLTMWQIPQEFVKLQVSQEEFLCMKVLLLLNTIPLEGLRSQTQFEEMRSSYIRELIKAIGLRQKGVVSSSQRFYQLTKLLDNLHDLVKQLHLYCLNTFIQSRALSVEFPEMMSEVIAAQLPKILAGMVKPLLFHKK

Each structure is given as a SMILES string. A number with no mark means an inactive call. Inconclusive results are not listed. The source made the active and inactive calls. Unless noted, the call rests on the fitted dose curve; in most records, active means well fitted curve in the direction sought with a large enough effect in the repeat runs; inconclusive means weak or mixed curves; inactive means no such curve, though single readings can be large; an effect the other way counts as inactive or inconclusive.

We go through 9 molecules from PubChem BioAssay (Tox21).
On the % scale 0 is the no-effect control and ±100 the full control effect.

Sequence of Nuclear receptor subfamily 1 group I member 2 (Homo sapiens) (O75469 whole entry, looked up): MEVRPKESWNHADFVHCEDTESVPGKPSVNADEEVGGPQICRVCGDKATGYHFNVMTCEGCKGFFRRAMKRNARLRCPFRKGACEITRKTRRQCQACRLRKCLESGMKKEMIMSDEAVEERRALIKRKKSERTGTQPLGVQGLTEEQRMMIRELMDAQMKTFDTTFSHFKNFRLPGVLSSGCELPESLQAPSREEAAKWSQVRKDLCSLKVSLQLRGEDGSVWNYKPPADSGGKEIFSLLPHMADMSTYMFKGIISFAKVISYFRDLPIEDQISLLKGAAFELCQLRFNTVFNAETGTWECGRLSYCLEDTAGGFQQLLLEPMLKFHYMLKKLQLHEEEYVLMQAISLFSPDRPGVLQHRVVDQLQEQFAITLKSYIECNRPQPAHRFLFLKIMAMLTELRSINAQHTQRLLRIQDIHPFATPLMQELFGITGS
Sequence of Estrogen receptor (Homo sapiens) (P03372 whole entry, looked up): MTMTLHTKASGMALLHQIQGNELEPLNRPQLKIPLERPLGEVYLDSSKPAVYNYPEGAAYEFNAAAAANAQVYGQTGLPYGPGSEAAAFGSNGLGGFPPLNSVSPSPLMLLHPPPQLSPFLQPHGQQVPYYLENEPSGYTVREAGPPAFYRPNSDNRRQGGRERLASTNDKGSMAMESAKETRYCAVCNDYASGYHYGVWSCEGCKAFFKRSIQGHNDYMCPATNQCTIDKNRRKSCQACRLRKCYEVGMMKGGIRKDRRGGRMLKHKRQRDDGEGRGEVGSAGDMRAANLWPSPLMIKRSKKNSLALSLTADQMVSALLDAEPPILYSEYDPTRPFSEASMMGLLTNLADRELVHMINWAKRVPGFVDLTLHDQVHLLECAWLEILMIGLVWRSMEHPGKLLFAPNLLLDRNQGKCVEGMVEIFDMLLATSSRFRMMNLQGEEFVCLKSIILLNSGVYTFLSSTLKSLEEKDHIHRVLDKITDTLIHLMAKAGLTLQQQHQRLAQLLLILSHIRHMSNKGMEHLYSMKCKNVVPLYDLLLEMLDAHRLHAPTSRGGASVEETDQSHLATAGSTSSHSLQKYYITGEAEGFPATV

On to `CC1=CC[C@@H](C(C)(C)O)CC1`, for which the Potency entry in assay [1], in assay [2], in assay [3], in assay [4], in assay [5] and in assay [7] was “inactive” throughout. In addition, the Potency entry in assay [8], in assay [9], in assay [10], in assay [12], in assay [13] and in [14] was “inactive” throughout. In addition, the Potency entry in assay [15], in assay [16], in assay [17], in assay [18] and in assay [19] was “inactive” in each case. Besides, the result in assay [6] and in [11] was inactive.

As to `Oc1ccc(Cl)cc1C1CCCC1`, the Potency entry in [1], in assay [2], in assay [3], in assay [4], in [5] and in assay [7] was “inactive” each time. The Potency entry in [8], in assay [9], in [10], in assay [14], in [17] and in assay [18] was “inactive” throughout. The molecule was called inactive in [6] and in assay [11].

Take `CC/C=C\C/C=C\C/C=C\CCCCCCCC(=O)OC`: the Potency entry in assay [1], in assay [2], in [3], in [4], in assay [5] and in [20] was “inactive” in each case. The Potency entry in assay [7], in assay [9], in [12] and in [13] was “inactive” each time. In addition, the result in [6] and in [11] was inactive. In [16], the Potency is 61.1 µM (active).

Take `O=C(Nc1ccccc1)c1cc(Cl)ccc1O`: the Potency entry in assay [1], in assay [2], in assay [3], in assay [4], in assay [13] and in [15] was “inactive” each time. In addition, the Potency result in assay [17] is “inactive”. In addition, the Potency was 15.4 µM (active) in [5]; 24.3 µM (active) in assay [20]; 12.2 µM (active) in assay [14]; 17.2 µM (active) in assay [16]; 15.4 µM (active) in assay [19]. In assay [11], the call was inactive.

Turning to `O=C1OC(=O)c2cc(-c3ccc4c(c3)C(=O)OC4=O)ccc21`, the Potency result in assay [1], in [2], in [3], in [4], in assay [5] and in assay [20] was “inactive” throughout. In addition, the Potency result in assay [7], in assay [9], in assay [10], in assay [12], in assay [13] and in [15] was “inactive” throughout. Besides, the Potency entry in [16], in [17] and in assay [18] was “inactive” throughout. Also, the molecule was classed as inactive in assay [6] and in [11].

With `Cc1cc(F)ccc1-c1cc(N2CC[C@@H](O)[C@H]2CO)ncc1N(C)C(=O)C(C)(C)c1cc(C(F)(F)F)cc(C(F)(F)F)c1`, the Potency in assay [1] is 53.6 µM (active); in [14], 38 µM (active); in assay [15], 38 µM (active); in assay [16], 24 µM (active); in [17] it was 38 µM (active); in [18], 38 µM (active). In [19], the Potency was 17 µM (active). Besides, the Potency result in [2], in assay [3], in assay [4], in assay [5], in [7] and in assay [9] was “inactive” throughout. Besides, the Potency result in assay [10] and in assay [13] was “inactive” each time.

For `COc1cc2ncnc(Nc3cccc(Cl)c3)c2cc1OC`, the activity change, negative = cytotoxicity is 0.759% [at 19 µM] in assay [1], -5.87% [at 19 µM] in assay [5], 9.42% [at 15.8 µM] in assay [10] and -10% [at 19 µM] in assay [18]. For the same molecule, the activation in assay [2] is -1.36% [at 19 µM]; in [6] it was -0.0125% [at 19 µM]; in assay [11], -4.98% [at 15.8 µM]; in assay [13] it was -0.271% [at 11.8 µM]. The cAMP activity change in [3] is 2.68% [at 18.9 µM, stronger effect = higher value]. Also, in [4], the activity change, negative = inhibition is 1.54% [at 19 µM]. In addition, the viability change, negative = cytotoxic in assay [9] was 0.414% [at 15.8 µM]. In addition, the caspase activation in assay [15] is 0.14% [at 19 µM]. In addition, in assay [17], the caspase-3/7 activation is -2.78% [at 19 µM].

Turning to `Cc1ccc2nc(-c3ccc(N)cc3)sc2c1S(=O)(=O)O`, the Potency entry in assay [1], in assay [2], in assay [3], in [4], in assay [5] and in [7] was “inactive” throughout. Besides, the Potency result in assay [8], in assay [9], in [10], in assay [12], in assay [14] and in assay [15] was “inactive” throughout. Also, the Potency entry in assay [16], in assay [17] and in assay [18] was “inactive” in each case. Moreover, the Potency in [19] was 2.69 µM (active).

In the case of `Nc1ccc(F)c([N+](=O)[O-])c1`, the Potency entry in assay [1], in assay [2], in [3], in assay [4], in assay [5] and in assay [20] was “inactive” throughout. Moreover, the Potency result in assay [7], in assay [9], in [10], in assay [12], in assay [13] and in assay [14] was “inactive” in each case. In addition, the Potency result in assay [15], in assay [17], in [18] and in [19] was “inactive” each time. In addition, the result in assay [6] and in assay [11] was inactive.
